Measurements from the supplement of paper PMC7726561.
The full ranking holds about 1,400 sequences; the median of “thermal melting temperature (Tm) of peptide-HLA complex” is about 60, and the lowest 2% start at about 45. The entries come from a sample that favours the lowest values as a whole.

B1: unnamed (peptide)
chain: RPDYRNITF
B2: unnamed (peptide)
chain: NPRNFSDNQL
B3: unnamed (peptide)
chain: IFSEVPVQL
B4: unnamed (peptide)
chain: GVRPFGVSL
B5: unnamed (peptide)
chain: SPYPGLRLI
B6: unnamed (peptide)
chain: SPGPSRPGL
B7: unnamed (peptide)
chain: SPAEPSVYATL
B8: unnamed (peptide)
chain: AVILRALSL
B9: unnamed (peptide)
chain: FPHLREEIL
B10: unnamed (peptide)
chain: SPASRSISLL
B11: unnamed (peptide)
chain: LPKDQGITL
B12: unnamed (peptide)
chain: APAPRPSL
B13: unnamed (peptide)
chain: LPRTVTQLV
B14: unnamed (peptide)
chain: RPISVIGGVSL
B15: unnamed (peptide)
chain: APSGGRLLSA
B16: unnamed (peptide)
chain: LPRQPPMSL
B17: unnamed (peptide)
chain: LPNGRDTPAL
B18: unnamed (peptide)
chain: SPAFSTRVL
B19: unnamed (peptide)
chain: KPFDQTTISL
B20: unnamed (peptide)
chain: RPRPGNILLQL
B21: unnamed (peptide)
chain: QPIDNVSRNLL
B22: unnamed (peptide)
chain: KVRGISEVL
B23: unnamed (peptide)
chain: QPIPFPKEAL
B24: unnamed (peptide)
chain: KPYQGNPTF
B25: unnamed (peptide)
chain: RPHAFQVIL
B26: unnamed (peptide)
chain: LPSGDRVAVSV
B27: unnamed (peptide)
chain: AANPNRFITL
B28: unnamed (peptide)
chain: TPRSPPLGL
B29: unnamed (peptide)
chain: TPINKPPVL
B30: unnamed (peptide)
chain: APRPDRLVNRL
B31: unnamed (peptide)
chain: LPHAVSSLL
B32: unnamed (peptide)
chain: LPRKPSVPW
B33: unnamed (peptide)
chain: APRQVLDLEDL
B34: unnamed (peptide)
chain: KMLTFLML
B35: unnamed (peptide)
chain: KPQTKLLIL
B36: unnamed (peptide)
chain: LPSKEHVDVI
B37: unnamed (peptide)
chain: IPFSNPRVL
B38: unnamed (peptide)
chain: LPRPWSVPPL
B39: unnamed (peptide)
chain: VPKPPSIEEF
B40: unnamed (peptide)
chain: RPAQVSQPF
B41: unnamed (peptide)
chain: IVDSARSIL
B42: unnamed (peptide)
chain: HPRKGFPGSL
B43: unnamed (peptide)
chain: APKPGGLSL
B44: unnamed (peptide)
chain: GPMNLRAAF
B45: unnamed (peptide)
chain: MPSASRVILL
B46: unnamed (peptide)
chain: APGPPGRSML
B47: unnamed (peptide)
chain: LPQLPLAAL
B48: unnamed (peptide)
chain: HPAAFPLPV
B49: unnamed (peptide)
chain: APRTVALTAL
B50: unnamed (peptide)
chain: LPQPVPLSV
B51: unnamed (peptide)
chain: IPRPDGIEW
B52: unnamed (peptide)
chain: QPHLVNIQF
B53: unnamed (peptide)
chain: RPGWLTVSL
B54: unnamed (peptide)
chain: RPAVIGDVL
B55: unnamed (peptide)
chain: HPAGPRTVF
B56: unnamed (peptide)
chain: YPTISLHAL

The sequences below were run against HLA-B*07:02 (assay: thermal melting temperature (Tm) of peptide-HLA complex; higher = more thermostable pHLA complex). Conditions: C1R-B*07:02.
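Further: lysates heated 10 min at 37–73 °C, complexes pulled down with pan-HLA I antibody, peptide signal by DIA-MS relative to 37 °C, Tm where half the complex is unfolded.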

Compared with B1, B2 is lower in thermal melting temperature: 61.7 °C for the first, 53 °C for the second.

Going from B3 to B4, the thermal melting temperature rises from 42.1 °C to 57.4 °C.

Compared with B5, B6 is lower in thermal melting temperature: 61.8 °C for the first, 56.1 °C for the second.

Going from B7 to B8, the thermal melting temperature falls from 62.8 °C to 61.1 °C.

Going from B9 to B10, the thermal melting temperature rises from 51.6 °C to 57.1 °C.

Going from B11 to B12, the thermal melting temperature falls from 61.7 °C to 58.1 °C.

Compared with B13, B14 is higher in thermal melting temperature: 45.6 °C for the first, 62.3 °C for the second.

First: B15
Second: B16
The thermal melting temperature of the first is lower: 60.1 °C for the first, 66.1 °C for the second.

Compared with B17, B18 is higher in thermal melting temperature: 59.2 °C for the first, 60.3 °C for the second.

Going from B19 to B20, the thermal melting temperature falls from 61.3 °C to 55.6 °C.

Going from B21 to B22, the thermal melting temperature rises from 59.3 °C to 60.5 °C.

Compared with B23, B24 is lower in thermal melting temperature: 60.7 °C for the first, 57.5 °C for the second.

Going from B25 to B26, the thermal melting temperature rises from 60.2 °C to 61 °C.

First: B27
Second: B28
The thermal melting temperature of the first is lower: 61.1 °C for the first, 62.3 °C for the second.

Compared with B29, B30 is higher in thermal melting temperature: 56 °C for the first, 57.3 °C for the second.

First: B31
Second: B32
The thermal melting temperature of the first is higher: 62.4 °C for the first, 59.5 °C for the second.

Going from B33 to B34, the thermal melting temperature rises from 60.9 °C to 61.7 °C.

Compared with B35, B36 is lower in thermal melting temperature: 60.8 °C for the first, 44.8 °C for the second.

Going from B37 to B38, the thermal melting temperature falls from 61.4 °C to 60 °C.

Going from B39 to B40, the thermal melting temperature falls from 62.3 °C to 60.2 °C.

Compared with B41, B42 is lower in thermal melting temperature: 57.8 °C for the first, 45 °C for the second.

Going from B43 to B44, the thermal melting temperature rises from 61.7 °C to 62.1 °C.

First: B45
Second: B46
The thermal melting temperature of the first is higher: 62.7 °C for the first, 60 °C for the second.

First: B47
Second: B48
The thermal melting temperature of the first is higher: 59 °C for the first, 57.7 °C for the second.

First: B49
Second: B50
The thermal melting temperature of the first is higher: 62.9 °C for the first, 62.6 °C for the second.

Going from B51 to B52, the thermal melting temperature falls from 58.4 °C to 41.6 °C.

First: B53
Second: B54
The thermal melting temperature of the first is lower: 59.2 °C for the first, 59.3 °C for the second.

Going from B55 to B56, the thermal melting temperature rises from 59.1 °C to 59.8 °C.
